# Compounds with a hit are over-represented: about 3% of the library has one in this group of screens.
# S16 viability – S16 Schwann cell cytotoxicity. S16 Pmp22-F2sN Schwann cells viability, CellTiter-Glo, 24 h. actives 0.48% (n = 43,000). AID 1508642. Potency, µM (top dose mostly 57.5 µM), usual class: cytotoxic; also: nearly all actives have a fitted effect of over 65% in size
#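 S16 Schwann cells carrying the Pmp22-F2sN reporter, seeded in 1536-well format, were exposed to library compounds for 24 h at 37C. Viability was read as CellTiter-Glo luminescence after 15 min at room temperature.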
# p53null 39C kill – selectivity test: cytotoxicity in p53 null cells, nonpermissive temperature. AID 904. actives 0.97% (n = 55,000). Potency, µM (highest dose often 46.1 µM), most hits filed as cytotoxic. H1299 p53-null (neo) cells, 39C, ATPlite viability, 24 h; also: nearly all actives have a fitted effect of over 50% in size
#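 Concentration-response (up to 46 uM) was run for 24 h at the nonpermissive 39C on H1299-p53A138V or H1299-neo cells. ATP content was measured with ATPlite luminescence. AC50 values were Hill-modeled after normalizing between DMSO and 100 uM tamoxifen killing.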
# PMP22 txn prim – modulates PMP22 transcription in S16 Schwann cells; S16 Pmp22-F2sN Schwann cells, FLuc/NLuc coincidence luminescence, 24 h; Potency, µM (series often up to 57.5 µM), most hits filed as inhibitors; actives 2% (n = 43,000); AID 1508649; active = clear falling dose curves in both reporters; inconclusive = both reporters move, but less clearly or upward; inactive = either reporter flat; the % is the NLuc reporter signal
#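 Schwann cells carrying the coincidence reporter were exposed to library compounds for 24 h at 37C, then lysed and read for FLuc and, after quenching, NLuc luminescence on a CCD imager.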
# p53null 32C kill – p53 null cell cytotoxicity, permissive temperature; actives 0.62% (n = 55,000); Potency, µM (highest dose often 46.1 µM), actives largely listed as cytotoxic; H1299-neo p53 null cells, ATP luminescence, 24 h, 32C; AID 903; also: nearly all actives have a fitted effect of over 55% in size
#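 Cells lacking p53 (H1299-neo) are plated at 600 per well and allowed to settle overnight at 37C. Test compounds (up to 46 uM) are added and held 24 hours at 32C, then ATP is quantified by luminescence.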
# OvCa metastasis – blocks SKOV3ip1 adhesion and invasion in omental model; SKOV3ip1-GFP adhesion/invasion on 3D omental model, fluorescence; Potency, µM (top dose mostly 45.8 µM), actives largely listed as inhibitors; actives 0.1% (n = 46,000); AID 1963576; also: nearly all actives have a fitted effect of over 65% in size
#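 qHTS, 4-pt dose (0.36-46 umol/L); SKOV3ip1-GFP, 1,200 cells/well, no FBS; primary omental fibroblast/mesothelial co-culture 48 h pre-grown; 2 h RT + 16 h 37 C; PBS wash, 4% PFA; GFP count 488/509 nm.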
# pS6 MEF inh – inhibitors of mTORC1 signaling in Tsc2-/- p53-/- MEF cells; Tsc2-/- p53-/- MEF, phospho-rpS6 immunofluorescence/PI, 24 h; Potency, µM (titrated, usually from 38.3 µM), most hits filed as inhibitors; actives 0.78% (n = 44,000); also: nearly all actives have a fitted effect of over 50% in size
#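 Tsc2-/-, p53-/- mouse embryonic fibroblasts (empty-vector line) exposed to compound 24 hrs at 37 C, fixed, immunostained for phospho-rpS6 and counterstained with propidium iodide. Acumen laser scanning gives % positive cells from Alexa 488/PI ratio, thresholded using 7.5 nM rapamycin; PI count gives viability.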
# NLuc sat counter – NanoLuc enzyme inhibition artifact for PMP22 screen | shares compounds with PMP22 txn prim | Potency, µM (titrated, usually from 57.5 µM), actives largely listed as inhibitors | Secreted NLuc enzyme (filtered S16 cell medium), Nano-Glo luminescence | actives 4% (n = 690)
# NLuc Km ctr – counter-screen for PMP22 expression modulators: NanoLuc inhibition at Km; actives 5% (n = 690); shares compounds with PMP22 txn prim; secreted NLuc enzyme, coelenterazine luminescence, Km conditions; Potency, µM (titrated, usually from 57.5 µM), actives largely listed as inhibitors
# FLuc ctr PMP22 – firefly luciferase enzyme inhibition artifact for PMP22 screen. shares compounds with PMP22 txn prim. purified P. pyralis FLuc, luminescence, 10 min. Potency, µM (highest dose often 57.5 µM), actives largely listed as inhibitors. 690 tested, under 10 active. AID 1508640
# S16 viab conf – confirmation of cytotoxicity in S16 Pmp22-F2sN Schwann cells (luciferase reporters placed in the Pmp22 gene); shares compounds with PMP22 txn prim; S16 Schwann cells viability, CellTiter-Glo ATP luminescence, 24 h; actives 7% (n = 690); Potency, µM (titrated, usually from 57.5 µM), hits mostly cytotoxic
# PMP22 txn conf – PMP22 transcription modulation, confirmatory | actives 22% (n = 690) | Potency, µM (highest dose often 57.5 µM), hits mostly inhibitors | AID 1508646 | shares compounds with PMP22 txn prim | S16 Schwann cells Pmp22-F2sN, dual luciferase, 24 h; active = clear falling dose curves in both reporters; inconclusive = both reporters move, but less clearly or upward; inactive = either reporter flat; the % is the FLuc reporter signal
# PMP22 prot conf – rat PMP22 protein level modulation, confirmatory | AID 1508647 | S16 Schwann cells Pmp22-HiBiT, luminescence, 48 h | shares compounds with PMP22 txn prim | 95 tested, under 10 active | Potency, µM (highest dose often 27.9 µM), usual class: inhibitors
# Target sequence (P25094 whole entry, looked up): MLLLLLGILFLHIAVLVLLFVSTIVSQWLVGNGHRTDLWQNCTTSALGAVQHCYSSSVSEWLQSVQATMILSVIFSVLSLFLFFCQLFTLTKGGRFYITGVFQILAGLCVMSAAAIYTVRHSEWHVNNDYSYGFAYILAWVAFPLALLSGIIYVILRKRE
# A number is an active result; . = inactive; ? = inconclusive; / = no result given. Unless noted, calls follow the shape of the dose curve; as a rule, active = well fitted curve in the direction sought with a large enough effect; inconclusive = small, poorly fitted or top-dose-only effect, or another doubt; inactive = no such curve, though single readings can be large; an effect the other way counts as inactive or inconclusive.
SMILES,S16 viability,p53null 39C kill,PMP22 txn prim,p53null 32C kill,OvCa metastasis,pS6 MEF inh,NLuc sat counter,NLuc Km ctr,FLuc ctr PMP22,S16 viab conf,PMP22 txn conf,others
Cc1c(C(=O)OCc2ccccc2)[nH]c2c1C(=O)CC(c1ccc(Cl)cc1)C2 (centres undefined),.,.,?,.,.,?,/,/,/,/,/,
COC(=O)c1c(-c2ccc(Cl)cc2)noc1N1CCN(c2cc(C)ccc2C)CC1,?,.,5.6µM,.,.,?,.,.,.,?,17µM,PMP22 prot conf=?
O=C(C=Cc1cccc(S(=O)(=O)Nc2ccccc2)c1)NO,/,/,/,/,.,/,/,/,/,/,/,
CCCN(C(=O)c1cc2c(s1)-c1ccccc1OC2)c1ccccc1F,.,.,?,.,.,.,/,/,/,/,/,
CC(C)Sc1nc2sc3c(c2c(=O)n1-c1ccccc1)CCCC3,.,.,?,.,.,.,/,/,/,/,/,
CCN1CCN(c2ccc(NS(=O)(=O)c3c(C)nc4sccn4c3=O)cc2Cl)CC1,.,.,8.9µM,.,.,.,.,.,.,?,.,
CC(=O)c1cccc(NC(=O)c2noc3c2CCCC3)c1,/,?,/,?,.,.,/,/,/,/,/,
COC(=O)CS(=O)(=O)c1nc2ccccc2nc1N1CCCCC1,?,.,11.3µM,.,.,?,?,?,.,.,9.93µM,PMP22 prot conf=?
CC1=Nc2cc(C(=O)NC3CCCC3)ccc2Sc2ccc(Br)cc21,.,.,?,.,.,?,/,/,/,/,/,
COC(=O)c1nnn(-c2cccc(C)c2)c1C(=O)OC,.,.,.,.,.,.,/,/,/,/,/,
COc1ccccc1NC(=O)Cn1nnc(C(=O)NCc2cccs2)c1N,.,.,1.2µM,.,.,.,.,.,.,.,?,
O=C1COc2ccc(-c3cc(-c4ccc(F)cc4)c4c(n3)-c3ccccc3OC4)cc2N1,.,/,17µM,/,.,.,.,.,.,?,?,
CC(NC(=O)c1cccc(Nc2nc3ccccc3n3nnnc23)c1)c1ccccc1 (centres undefined),?,.,11µM,.,.,.,.,.,.,17µM,?,
CCCNC(=O)c1ccc2c(c1)N=C(CCC)c1ccccc1S2,.,?,11µM,.,.,?,?,9.7µM,.,.,4.1µM,

# Screens from PubChem.
